High-throughput results as filed in PubChem.
Six1-Eya2 inh = blocks human Six1 binding to Eya2. AlphaScreen GST-Six1/His-Eya2 binding, biochemical; active compounds read low. hit rate 0.56% among 360,000. Q15475+O00167. AID 651725. activity change, % (test concentration not listed); in the data active means activity change below about -65%; inconclusive means mostly about -30% to -63%
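Homogeneous AlphaScreen proximity assay pairing GST-Six1 with His-tagged Eya2 (added as 5X mix: 250 nM and 500 nM) in 50 mM Tris pH 8.0, 300 mM NaCl, 1 mM TCEP. Glutathione donor and nickel acceptor beads; 1 h, 37 °C, dark.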
G9a inh = blocks human histone lysine methyltransferase G9a; Potency, µM (doses to about 102 µM), actives largely listed as inhibitors; hit rate 8.8% among 350,000; Q96KQ7; G9a H3K9 monomethylation, AlphaScreen, 2 h; further: nearly all actives have a fitted effect of over 75% in size
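Quantitative HTS format: methyltransferase activity on a biotin-tagged H3K9 peptide is measured by AlphaScreen, using a rabbit anti-monomethyl-H3K9 antibody with streptavidin donor and anti-IgG acceptor beads. Final levels are 20 nM enzyme, 500 nM peptide, 20 uM SAM; 2 h RT.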
CtBP-E1A blk = CtBP/E1A binding inhibition. AlphaScreen GST-E1A/His-CtBP binding, 1536-well; active compounds read low. activity change, % (concentration not given with the values). hit rate 0.49% among 340,000. AID 651724; in the data active means activity change below about -65%; inconclusive means mostly about -30% to -63%
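AlphaScreen with 125 nM GST-E1A and 125 nM His-CtBP (5X stocks) in Tris pH 8.0, 300 mM NaCl, BSA, Tween 20, TCEP. Compounds preincubated 2 h at 37 deg C, then glutathione donor/nickel acceptor beads added for 1 h at 37 deg C in dark.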
HP1b binding inh = inhibitors of HP1-beta chromodomain binding to methylated histone tails; P83916; AlphaScreen HP1-beta / biotin-H3K9me3 peptide binding; Potency, µM (doses to about 114 µM), usual class: inhibitors; hit rate 0.56% among 390,000; AID 540317; further: nearly all actives have a fitted effect of over 70% in size
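Compound inhibition of the preformed complex between 50 nM HP1-beta and 50 nM biotinylated H3K9me3 peptide was read by AlphaScreen. Buffer was PBS pH 7.4 with 0.01% Tween-20. Incubations ran 30 min at room temperature, with 10 ug/mL donor/acceptor beads.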
JMJD2A Tudor = JMJD2A Tudor domain (human) inhibition. Potency, µM (top dose mostly 114 µM), actives largely listed as inhibitors. O75164. AlphaScreen JMJD2A-Tudor / H3K4me3 peptide binding. hit rate 4.4% among 390,000; further: nearly all actives have a fitted effect of over 50% in size
BAZ2B block = inhibitors of human BAZ2B bromodomain; Q9UIF8; AlphaScreen BAZ2B-H3K14Ac peptide displacement; Potency, µM (series often up to 114 µM), usual class: inhibitors; hit rate 4.4% among 360,000; AID 504333; further: nearly all actives have a fitted effect of over 60% in size
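BAZ2B (50 nM) with biotin-H3(5-23)K14Ac peptide (50 nM) in PBS pH 7.4, 0.01% Tween-20, preformed 30 min, then compound 30 min at room temperature; top concentration 110uM. AlphaScreen streptavidin donor/nickel chelate acceptor beads (10 ug/mL final), 20 min dark, signal read.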
A number is an active result; . = inactive; ? = inconclusive; / = no result shown; ! = not active in a repeat; [ ] = another dose, or the depositor's remark. This is a sample that favours compounds with a hit; in the whole collection about 10% have one here. Unless noted, the call rests on the fitted dose curve; in most records, active means well fitted inhibition curve with a large enough effect; inconclusive means small, poorly fitted or top-dose-only effect; inactive means no such curve, though single readings can be large or run the other way.

SMILES	Six1-Eya2 inh	G9a inh	CtBP-E1A blk	HP1b binding inh	JMJD2A Tudor	BAZ2B block
Cc1nc2ccccn2c1C(=O)NNC(=S)Nc1ccc(Cl)cc1	.	1.3µM	.	.	?	.
CCCCN1CN(S(=O)(=O)c2ccc(OC)cc2)c2nc3ccccc3nc21	.	35µM	.	.	.	?
C/C(=N\NC(=O)c1ccc(Cl)cc1)c1ccccn1	-89.7	/	?	.	25.1µM	7.94µM
COc1ccc(CC(=O)NCC(=O)N/N=C/c2ccco2)cc1	.	.	.	.	.	.
COc1ccc(CN(CCC#N)C(=S)NC(=O)c2ccccc2)cc1	.	39.8µM	.	.	.	.
CCOC(=O)CSC1=NC(=O)/C(=C\c2ccc(OC(C)=O)cc2)S1	.	39.8µM	.	.	.	.
Cc1nnc(SCCn2c(N(C)Cc3ccccc3)nc3c2c(=O)n(C)c(=O)n3C)s1	.	/	.	.	.	/
Cc1ccc(CNC(=O)CCS(=O)(=O)c2ccc3nc(C)sc3c2)cc1	.	.	.	.	.	.
CC1CCN(c2ccc(C=O)o2)CC1	.	.	/	.	.	.
Cc1ccc(-n2c(=O)c3ccc(C(=O)NCc4ccco4)cc3n(CC(=O)Nc3ccccc3C(F)(F)F)c2=O)cc1	/	.	/	.	.	.
CC1(C)CC(=O)C2=C(C1)OC1=C(C(=O)CC(C)(C)C1)C2c1ccc(O)cc1O	.	2.8µM	.	.	.	?
CNc1oc(/C=C/c2cccc(OC)c2)nc1C#N	.	.	/	.	.	.
CNCCC(Oc1ccccc1C)c1ccccc1 (stereo not drawn)	/	21µM!	/	/	/	/
CCCCNC(=O)c1cc2c(=O)n3cccc(C)c3nc2n1C	/	.	/	/	/	.
COc1ccc(C(=O)N2CCC(C(=O)N3CCN(c4ccccc4)CC3)CC2)cc1	.	/	.	.	.	/
Cc1ccc(OCCCCCCN2CCNCC2)c(Br)c1	.	/	.	.	.	/
COc1ccc(NC(=O)CSc2nc(-c3ccccc3)cc(-c3cc(OC)c(OC)c(OC)c3)c2C#N)c(OC)c1	/	?	/	.	.	.
CCOC(=O)N/N=C(C)/C=C/c1ccccc1	.	.	.	.	.	.
OC[C@@H]1CN(Cc2ccc3c(c2)OCO3)C[C@H](n2cnc3c(NC4CCCC4)ncnc32)O1	.	/	.	/	/	/
Cc1[nH]nc2nc(SCC(=O)NCC3CCCO3)n(-c3ccc(Br)cc3)c(=N)c12 (stereo not drawn)	-65	.[12.7 µM]	?	.	.	.
O=C1[C@H]2[C@@H](c3ccccc3)N[C@]3(CCCN(Cc4ccc(Cl)cc4)C3=O)[C@H]2C(=O)N1Cc1ccccc1	.	/	.	/	/	/
COc1cccc(CN2CCN(CC#Cc3ccccc3)CC2CCO)c1 (stereo not drawn)	.	.	.	.	.	.
CN(c1ccccc1)S(=O)(=O)c1ccc(NC(=O)c2nc(S(C)(=O)=O)ncc2Cl)cc1	.	11µM	.	.	?	.
Nc1nc(-c2ccc(Oc3ccccc3)cc2)c(CC(=O)O)s1	.	32µM	.	.	.	.
CC(C)C[C@H]1COc2cccc(N3CCSCC3)c2S(=O)(=O)N1	.	/	.	/	/	/
SMILES	Six1-Eya2 inh	G9a inh	CtBP-E1A blk	HP1b binding inh	JMJD2A Tudor	BAZ2B block
Cc1ccc(CCNS(=O)(=O)c2ccc3c(c2)NC(=O)C(C)C(=O)N3)cc1 (stereo not drawn)	.	.	.	.	.	?
COc1ccc(-c2csc(NC(=S)NC(=O)c3cccs3)n2)cc1OC	?	32µM	?	.	.	?
Cc1ccc(-n2c(Cc3cccn3C)nnc2SCC(=O)Nc2nnc(C)s2)cc1	?	.[2.33 µM]	?	.	.	.
CC1CCN(C(=O)c2ccc(SCc3ccccc3F)c([N+](=O)[O-])c2)CC1	?	28.2µM	.	?	?	.
CSc1nc(-c2ccc(Cl)cc2Cl)[nH]c(=O)c1C#N	-72	.	?	.	.	.
COc1cccc(N2C(=O)C(CC(=O)Nc3ccccc3)N(C3CCCCC3)C2=O)c1 (stereo not drawn)	.	.	.	.	.	.
COc1ccc2c(c1)c(/C=N/Nc1ccc(C(=O)O)cc1)c(C)n2C	.	8.9µM	/	.	?	?
CCN(CC)c1ccc(NS(=O)(=O)c2ccc(OC)cc2)cc1	.	15.8µM	.	.	.	39.8µM
Clc1ccc(Cl)c(OCCCCN2CCNCC2)c1	.	?	.	.	.	?
